This note sets out measurements from PubChem BioAssay (Tox21).

Inconclusive results are not listed. A call without a number means that no potency is given here. Active and inactive are the calls of the source. Calls come from the whole dose curve; as a rule, active = well fitted inhibition curve with a large enough effect in the repeat runs; inconclusive = weak or mixed curves, or effect the other way; inactive = no such curve, though single readings can be large or run the other way.

A short description of the test: qHTS assay to identify small molecule antagonists of the retinoic acid receptor (RAR) signaling pathway (AID 1159552; note: nearly all actives have a fitted effect of over 50% in size). Conditions: C3RL4 RARE luciferase reporter, retinol-stimulated, 6 h; series mostly up to 92.4 µM. An excerpt: National Center for Advancing Translational Sciences [NCATS]
NIH Chemical Genomics Center [NCGC]
U.S. Environmental Protection Agency [EPA]
National Institutes of Environmental Health Sciences [NIEHS]
National Toxicology Program [NTP]
U.S. Food and Drug Administration [FDA]
All-trans Retinoic acid (atRA) is the potent natural metabolite of retinol and plays an important role in normal embryonic development and maintenance of cellular phenotype in adult animals. atRA is the activating ligand for the retinoic acid receptors (RARs) which form heterodimers with retinoid X receptors (RXRs) on the retinoic acid response element (RARE). Through activation of the RAR/RXRs nuclear receptors, atRA regulates the transcription of a large number of protein-coding genes and regulatory RNAs. Intracellular levels of atRA are controlled by the retinol signaling pathway (RSP) that regulates the biosynthesis and catabolism of atRA to maintain physiological levels. Chemicals that interfere with the RSP can cause abnormal intracellular levels of atRA and therefore are potential developmental toxicants. To assess compounds for the potential adverse effect on embryonic development through interfering with retinol signaling, a cell-based RARE luciferase reporter gene assay was used. C3RL4 cell line (OARSA/CFSAN/FDA, Laurel, MD) was used to screen Tox21 10K compound library for identifying inhibitors of the RSP.
Tox21 Assay Protocol Summary:
C3RL4 cells were seeded at 1,000/well in 4 uL of assay medium into white solid 1,536-well tissue culture plates (Greiner Bio-One North America Inc. Monroe, NC) using a Multidrop Combi (Thermo Scientific, Waltham, MA) dispenser. After incubation at 37 C and 5% CO2 for an overnight, 23 nL of compounds dissolved in DMSO, positive control or DMSO only were transferred by a Pintool station (Kalypsys, San Diego, CA). One ul of 1 uM (final concentration) of Retinol was added right after the compound addition by using a Flying Reagent Dispenser (FRD) (Aurora Discovery, San Diego, CA). After 6 hr incubation at 37 C and 5% CO2, 5 uL of Amplite Luciferase reagent (AAT Bioquest Inc. Sunnyvale, CA) was added to each assay plate using an FRD. Luminescence was quantified on a ViewLux plate reader (PerkinElmer, Waltham, MA) after 30 min incubation at room temperature.
Take `CC(C)(CO)[C@@H](O)C(=O)NCCCO`: the Potency entry was “inactive”. On to `O=C(Oc1ccccc1C(=O)O)c1ccccc1O`, for which the Potency entry was “inactive”.

Consider `OCCCCCCCl`, for which the Potency result is “inactive”. For `CC(=O)Nc1ccc(C)cc1`, the Potency entry was “inactive”. For the compound `BrC/C=C/CBr`, the activity, negative = inhibition is 22.9% [at 19 µM] (inactive). `Cc1ccccc1OCC1CO1` (stereo not given): the Potency entry is “inactive”. Consider `CC(=O)N(CC(O)CO)c1c(I)c(C(=O)NCC(O)CO)c(I)c(C(=O)NCC(O)CO)c1I` (stereo not given), for which the Potency result was “inactive”. Turning to `CCCCCCCCCCCCCCCCI`, the activity, negative = inhibition is -6.93% [at 19 µM] (inactive). Take `NCCc1ccn[nH]1`: the Potency result is “inactive”. The same measure, in the same setting: then `CC(C)CCO`, with “inactive”; and `COc1cc([N+](=O)[O-])ccc1N`, with “inactive”; and `C=CCOCC(CO)(COCC=C)COCC=C`, with “inactive”. Take `CN(C1CCCCC1)S(=O)(=O)c1ccccc1N`: the Potency entry was “inactive”. Still for that read-out and setting: with `CCOC(=O)C(=O)c1csc(NC=O)n1` the entry was “inactive”. On to `O=[Si]=O`, for which the Potency entry is “inactive”. With `Nc1cc(S(=O)(=O)O)ccc1S(=O)(=O)O`, the Potency result was “inactive”.

On to `O=C(COCCOCCOCC(=O)Nc1c(I)cc(I)c(C(=O)O)c1I)Nc1c(I)cc(I)c(C(=O)O)c1I`, for which the Potency entry was “inactive”.

For the compound `O=C(O)c1ccc(OCCN2CCCCC2)cc1`, the Potency result was “inactive”. Take `NS(=O)(=O)c1cc2c(cc1Cl)NC(C(Cl)Cl)NS2(=O)=O` (stereo not given): the Potency result is “inactive”. With `COC(OC)C(C)c1ccccc1` (stereo not given), the Potency result was “inactive”. Still for that read-out and setting: with `Nc1cc(Cl)cc(S(=O)(=O)O)c1O` the entry was “inactive”; with `C[CH2][Ge]([Cl])([CH2]C)[CH2]C`, “inactive”. On to `O=C1CC[C@H](C(=O)N2CCCCC2)N1`, for which the Potency result is “inactive”. On to `CCN(CCC#N)c1ccccc1`, for which the Potency entry is “inactive”. `CCN1CN(CC)CN(CC)C1`: the Potency result was “inactive”.

As to `c1ccc(CNc2ncnc3nc[nH]c23)cc1`, the Potency result is “inactive”. Take `CCCCCCCCCCC`: the Potency result was “inactive”. As for `O=C(CN1CCN(Cc2ccc3c(c2)OCO3)CC1)N1c2ccccc2Sc2ccccc21`, the Potency result was “inactive”. Regarding `C=CCOc1cc(Cl)ccc1C(=O)NCCN(CC)CC`, the Potency result is “inactive”. Turning to `CCC(=O)c1ccc(O)cc1`, the Potency entry is “inactive”. With `CCCCC(CC)C(=O)OC(C)C` (stereo not given), the Potency entry was “inactive”. Still for that read-out and setting: then `CCCCCCCC/C=C\CCCCCCCC(=O)OC[C@@H](O)[C@H]1OC[C@H](O)[C@H]1O`, with “inactive”. With `Cc1nc(C)nc(N2C[C@@H](C)N(c3ccnc([C@@H](C)O)n3)[C@@H](C)C2)n1`, the Potency entry is “inactive”. For `COC(=O)CCC(=O)O`, the Potency entry was “inactive”. As to `CCCCCCCCCCCCCCCC(=O)NCCO`, the Potency entry is “inactive”.

Regarding `CCCC(C)CC` (stereo not given), the Potency result was “inactive”. As for `CCCCCN(CCCOC)C(=O)C(CCC(=O)O)NC(=O)c1ccc(Cl)c(Cl)c1` (stereo not given), the Potency entry is “inactive”.

Consider `CC1(N)CCC(C(C)(C)N)CC1` (stereo not given), for which the Potency entry was “inactive”. In the case of `Nc1ccc(C(=O)OCC(O)CO)cc1` (stereo not given), the Potency entry is “inactive”. As for `Cc1nc2n(c(=O)c1CCN1CCC(C(=O)c3ccc(F)cc3)CC1)CCS2`, the Potency result was “inactive”.
